# Test results: the OligoGym collection
# How the values were obtained:
# Assay in all cases: pooled miR-30 sensor sort-seq; sequence = guide strand
# Conditions in all cases: shRNA
# [1] = molecular target: SELL
# [2] = molecular target: SELO
# [3] = molecular target: SECISBP2
# [4] = molecular target: SECISBP2L
# [5] = molecular target: SERPINB7
# [6] = molecular target: SENP1
# [7] = molecular target: SERPINE2
# Note: reference of the scale not given here.
sequence,measurement,setting,value
TTGTCTCGGCAGAATCTTCTAG,sensor-assay potency score (higher = more potent),[1],-0.184
TAATTGTCTCGGCAGAATCTTC,sensor-assay potency score (higher = more potent),[1],-1.3
TTGAGCTGCAGCTCCCAGCGCT,sensor-assay potency score (higher = more potent),[2],-0.647
TTCTCTTGGATTTCTTGCCTTT,sensor-assay potency score (higher = more potent),[1],0.216
TTTGTTGTAGGAAGGATCCGAA,sensor-assay potency score (higher = more potent),[3],-0.00971
TTTCTCTGCACGCTGTCGCTGG,sensor-assay potency score (higher = more potent),[2],-0.303
TTCCTGGGAAACAATCTCCTGT,sensor-assay potency score (higher = more potent),[4],-0.00713
TTCAGTAAGAGATTTGTTGGTT,sensor-assay potency score (higher = more potent),[1],0.629
TTCGCTGCATAGAAACTCCCGG,sensor-assay potency score (higher = more potent),[2],0.0168
TTGTTGAATATTCTCATCCTTA,sensor-assay potency score (higher = more potent),[4],-0.343
TATAACACACTTGATCTTGTTT,sensor-assay potency score (higher = more potent),[4],0.0597
TTATTGATGATTTCTACACATT,sensor-assay potency score (higher = more potent),[1],-1.76
TTTGACATATTGGACTAGGATT,sensor-assay potency score (higher = more potent),[1],-1.37
TTTGATAACACTGCAGCTGGTT,sensor-assay potency score (higher = more potent),[3],0.27
TAGTCCAGTATCTTCCTGGGAA,sensor-assay potency score (higher = more potent),[4],-0.242
TTCGCTTATGGTAACCATCTGA,sensor-assay potency score (higher = more potent),[3],0.0735
TAGGATTTGACCAGATTCCAGA,sensor-assay potency score (higher = more potent),[1],-0.318
TTTCAAACTATTCTCAGCGTAA,sensor-assay potency score (higher = more potent),[3],-0.344
TTGATATAGATCTCCACGCAGT,sensor-assay potency score (higher = more potent),[1],-0.218
TAACATTTTTAGGATCTGCTGA,sensor-assay potency score (higher = more potent),[3],0.162
TTGCTGTGAAGCATCTACCAGA,sensor-assay potency score (higher = more potent),[4],-0.408
TAGCTGAGGTAGTACTGCCTGT,sensor-assay potency score (higher = more potent),[4],-0.712
TTGAGAGCAAACACAAAGGGAA,sensor-assay potency score (higher = more potent),[3],-0.174
TTGCAGTTCAGGAAAGTCCAGT,sensor-assay potency score (higher = more potent),[3],-0.458
TTCACTGTCAAACTTTTGCTGA,sensor-assay potency score (higher = more potent),[3],-0.0289
TAAATCTGTGTAATTGTCTCGG,sensor-assay potency score (higher = more potent),[1],0.157
TCACTTGACAGGTTGGTTCTGG,sensor-assay potency score (higher = more potent),[1],0.848
TTGATCGACTATCAGGACCTGC,sensor-assay potency score (higher = more potent),[4],-0.0412
TTAATCATTGAGAAACTTTTGT,sensor-assay potency score (higher = more potent),[1],-0.0417
TTTGACTGTATCTTCTCACAGT,sensor-assay potency score (higher = more potent),[3],0.358
TATAACATTATAGAGAGCCTCA,sensor-assay potency score (higher = more potent),[4],-0.0315
TACGCTAACAGGAACCAGCTTG,sensor-assay potency score (higher = more potent),[4],-0.34
TTTGGGATTACCATCATAGAAC,sensor-assay potency score (higher = more potent),[2],-1.22
TAGTGTGAAAAGAAGCTGCAGT,sensor-assay potency score (higher = more potent),[4],0.417
TTTCTGAATACTCTTGAGCTGT,sensor-assay potency score (higher = more potent),[4],-0.537
TTTTCTTCTTAAACAGAGCTTT,sensor-assay potency score (higher = more potent),[3],-0.323
TAACACAAGCATCCACTTCTTT,sensor-assay potency score (higher = more potent),[3],-0.191
TTGACATCTGCTGATAACTTGA,sensor-assay potency score (higher = more potent),[3],-0.133
TTGAAACCCATCTTCATCCTGT,sensor-assay potency score (higher = more potent),[4],0.983
TTGTATGGCAACTAAATCTGTG,sensor-assay potency score (higher = more potent),[1],-0.502
TTCTCTATCTTGAACTGAGGAA,sensor-assay potency score (higher = more potent),[5],-0.416
TAATAGGTAATATTCTTCTTTC,sensor-assay potency score (higher = more potent),[6],-0.79
TTTAACAGAACTATGAAAGATG,sensor-assay potency score (higher = more potent),[7],-0.755
TTCATAATTCTTCTCTATCTTG,sensor-assay potency score (higher = more potent),[5],-0.438
TTGTGCTACAGCTGTGAACTTG,sensor-assay potency score (higher = more potent),[7],-0.393
